Screening results deposited in PubChem BioAssay by Broad Institute.
Only a selection was taken, and hits are over-represented in it overall.
CD40 NFkB inh: CD40 pathway inhibition in BL2 cells | inhibition, % at 10 µM | BL2 NF-kB luciferase reporter, CD40L-induced, 4 h | 83,000 compounds, 0.94% hits;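 active means mean inhibition of at least 50% with a set share of replicates also reaching that level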
Numbers stand for hits; i = inactive; + = active, no number; [ ] = another dose, or the depositor's remark.

SMILES	CD40 NFkB inh
COc1ccccc1NC(=O)N(C)C[C@H]1OCc2ccccc2-c2c(n(C)c3ccccc23)C(=O)N([C@@H](C)CO)C[C@H]1C	i
CN1C[C@H]2[C@@H](c3ccccc31)[C@@H](CO)N2C(=O)c1ccccn1	i
O=C(c1ccc(-c2ccc([N+](=O)[O-])cc2)o1)N1CCCCCCC1	i
Cc1ncn(-c2ccc(C(=O)Oc3ccccc3)cn2)n1	38
C[C@H]1CN([C@@H](C)CO)C(=O)c2c(c3ccccc3n2C)-c2ccccc2CO[C@@H]1CN(C)S(=O)(=O)c1ccsc1	i
COC(=O)c1cc(C)sc1NC(=O)CCCC(=O)O	i
Cc1oc(S(=O)(=O)N2CCCC2)cc1C(=O)Nc1ccc(F)cc1	i
C[C@H](CO)N1C[C@H](C)[C@@H](CN(C)Cc2ccc(Cl)c(Cl)c2)Oc2ccc(NS(=O)(=O)c3ccc(Cl)cc3)cc2CC1=O	i
CCOC(=O)c1c(C2COc3ccccc3O2)csc1NC(=O)c1ccccc1 (centres undefined)	i
CCN(C1CCS(=O)(=O)C1)S(=O)(=O)c1ccc2ccccc2c1 (centres undefined)	i
CCCNC(=O)N1[C@H](C#N)[C@@H](c2ccc(-c3ccc(C(=O)N(C)C)cc3)cc2)[C@@H]1CO	i
Cc1ccc(-c2ccc([C@H]3[C@H](CO)N4C(=O)CN(C(=O)NC(C)C)C[C@@H]34)cc2)cc1	i
Cc1ccc(S(=O)(=O)C=CS(=O)(=O)c2ccc(C)cc2)cc1	101.0
O=C(CCNC(=O)c1ccccc1Cl)Nc1nnc(C2CC2)s1	i
CC(=O)N1[C@H](CO)[C@@H](c2ccc(-c3ccc(F)cc3)cc2)[C@@H]1CNC(=O)C1CC1	i
COc1ccc(NC(=O)c2cc(C3CCCCN3C(=O)c3cccs3)on2)c(C)c1 (centres undefined)	i
Cn1cnnc1SCc1ccc(-c2ccc(Br)cc2)o1	80.0
O=C(NCCc1cccc(F)c1)[C@@H]1CSC2c3ccccc3C(=O)N21 (some centres undefined)	i
N#C[C@H]1[C@H](c2ccc(-c3cccc(F)c3)cc2)[C@H](CO)N1C(=O)NC1CCCC1	52[25 µM]
C[C@@H]1CN([C@@H](C)CO)C(=O)Cc2cc(NC(=O)Nc3ccc(C(F)(F)F)cc3)ccc2O[C@H]1CN(C)Cc1ccccc1	i
COc1ccc2c3c(n(C)c2c1)[C@H](CO)N(C(=O)Nc1ccc(F)cc1)CC31CN(Cc2ccccn2)C1	i
OC[C@H]1[C@@H](c2ccc(/C=C/c3ccccc3)cc2)[C@H]2CN(Cc3ccncc3)CCCCN21	i
Cn1c(SCc2nc3ccccc3n2CCO)nc2ccccc21	i
O=C(CSC1=NCCS1)N1N=C(c2cccs2)CC1c1ccc(F)cc1 (centres undefined)	i
NC(=O)c1oc2ccccc2c1NC(=O)CCc1ccccc1	i
SMILES	CD40 NFkB inh
COC(=O)Cn1c2c(c3cc(C)ccc31)CCCC2NC(C)c1ccccc1 (centres undefined)	i
COc1ccc(NC(=O)N(C)C[C@@H]2OCCCC[C@@H](C)Oc3ccc(NC(=O)Cc4ccccc4)cc3C(=O)N([C@H](C)CO)C[C@@H]2C)cc1	i
COc1ccccc1C(=O)Nc1ccc2c(c1)C(=O)N(C)[C@H]1CC[C@H](CC(=O)Nc3cc(F)ccc3F)O[C@@H]1CO2	i
COc1cccc(C#Cc2ccc([C@@H]3[C@H](C#N)N(C(=O)C4CC4)[C@H]3CO)cc2)c1	i
O=C(O)CCC(=O)N1CCc2cc(S(=O)(=O)N3CCCCC3)ccc21	i
O=C(/C=C/c1ccccc1)CCN1CCOCC1	i
OCCOCCN1CCN(C2=Nc3ccccc3Sc3ccccc32)CC1	i
COc1ccc(C(=O)C23CC4CC(C2)CC(C(=O)c2ccc(OC)cc2)(C4)C3)cc1	i
CC(C)NC(=O)N1[C@H](C#N)[C@@H](c2ccc(C#CC3CCCC3)cc2)[C@@H]1CO	i
Cn1cnnc1SCc1ccc(C(=O)NN)cc1	i
Cc1cccc(-n2nnnc2SCC(=O)NC2CCCC2)c1	i
C[C@@H]1CN([C@@H](C)CO)C(=O)c2cccc(NS(=O)(=O)c3ccc(Cl)cc3)c2O[C@@H]1CN(C)Cc1ccc(C(=O)Nc2ccccc2N)cc1	+[25 µM]
C[C@@H]1CC(=O)NCC/C=C\C[C@H](c2ccc3c(c2)OCO3)NC1=O	i
Cc1cc(C(=O)Nc2cc(S(C)(=O)=O)ccc2Cl)no1	i
Cn1cnnc1SCc1ccc(F)c2ccccc12	i
COc1ccccc1NC(=O)c1ccccc1NC(=O)c1ccccn1	i
CCN1/C(=C/c2sc(-c3ccccc3C)c[n+]2C)Sc2ccccc21	68.2
Cc1ccc(NC(=S)NNC(=S)Nc2ccc(C)cc2)cc1	i
COc1ccc(-c2cnc3c(c2)C(=O)N([C@H](C)CO)C[C@@H](C)[C@@H](CN(C)C(=O)Nc2c(C)noc2C)O3)cc1	65[25 µM]
COc1ccc(S(=O)(=O)Nc2ccc3c(c2)C(=O)N([C@@H](C)CO)C[C@H](C)[C@H](CN(C)Cc2ccncc2)OCCCC[C@H](C)O3)cc1	i
CS(=O)(=O)N(CC(=O)Nc1ccc2c(c1)OCO2)c1ccccc1	i
O=C(C[C@H]1CC[C@H]2[C@@H](COC[C@H](O)CN2Cc2cc(F)ccc2F)O1)NCc1ccc(Oc2ccccc2)cc1	i
C[C@@H]1CN([C@H](C)CO)C(=O)c2c(c3ccccc3n2C)-c2ccccc2CO[C@H]1CN(C)C(=O)Nc1cccc(Cl)c1Cl	54[25 µM]
O=C(C[C@@H]1CC[C@@H]2[C@H](COC[C@H](O)CN2Cc2cc(F)ccc2F)O1)NCc1ccc(Oc2ccccc2)cc1	63[25 µM]
COc1ccccc1N1CCN(c2ccc(S(=O)(=O)N3CCN(C)CC3)cn2)CC1	i
SMILES	CD40 NFkB inh
O=S(=O)(Nc1ccccc1)c1ccc(S(=O)(=O)N2CCCC2)cc1	i
c1ccc(-n2nnc3c(N4CCOCC4)ncnc32)cc1	68
CN1c2ccc(C#Cc3cccnc3)cc2[C@H]2[C@H](CCN2C(=O)C2CCC2)[C@@H]1CO	i
COc1ccccc1NC(=S)NN=C(C)c1ccccn1	90.3
COC(=O)c1ccc2c(=O)[nH]c(COC(=O)c3c(-c4ccccc4)noc3C)nc2c1	29
COC(=O)c1ccc(CSc2ncnc3ccccc23)o1	i
CC(C)c1ccc(N(CC(=O)O)S(=O)(=O)c2cccnc2)cc1	i
Cc1ccc(NC(=O)c2ccc3c(c2)NC(=O)CS3)nc1	i
COc1ccc(CNC(=O)C[C@@H]2C=C[C@@H](NC(=O)c3cccc(F)c3)[C@H](CO)O2)cc1	i
CCCNC(=O)N1[C@@H](C#N)[C@@H](c2ccc(-c3cccnc3)cc2)[C@@H]1CO	i
C[C@@H]1CN([C@@H](C)CO)C(=O)CCCn2cc(nn2)CO[C@H]1CN(C)C(=O)Nc1cccc2ccccc12	i
O=C(NC(=S)/C(=C1\CCCCCN1)[N+](=O)[O-])c1ccccc1	71.7
O=C(CNC(=O)c1cccs1)NCC(=O)OCC(=O)c1ccccc1	i
CC1(c2ccc(OC(F)F)cc2)NC(=O)N(CC(=O)Nc2cccnc2Cl)C1=O (centres undefined)	i
Cc1cc(C(=O)COc2cccc(-n3cnnn3)c2)c(C)n1-c1ccccc1	i
c1ccc(Cn2nnc3c(N4CCCC4)ncnc32)cc1	i
CCN(CC)c1ccc(C(=O)O)cc1	i
O=C(CSc1ncn[nH]1)Nc1nc(-c2ccccc2)ns1	i
CC(=O)Nc1ccc(S(=O)(=O)CC(=O)CS(=O)(=O)c2ccc(NC(C)=O)cc2)cc1	i
COC(=O)c1cc(=O)c2ccc(OC)cc2o1	i
Cc1onc(-c2ccccc2)c1C(=O)OCC(=O)c1ccc[nH]1	i
COC(=O)c1cc(=O)c2cccc(OC)c2[nH]1	i
CNC(=S)NN=C(C)CCCC(C)=NNC(=S)NC	71.2
O=C(NC1CCCC1)C1CC(=O)N(C2CCCCCCC2)C1 (centres undefined)	i
CCCCN(C(=O)C1=COCCO1)c1c(N)n(Cc2ccccc2)c(=O)[nH]c1=O	i
Cc1cc(=O)oc(C)c1C(=O)NCCC(C)C	i
CCN1C(=O)c2ccccc2Sc2ccc(C(=O)NCCCN3CCCCC3)cc21	i
COc1ccc(CCNC(=O)c2cc([N+](=O)[O-])ccc2N2CCOCC2)cc1	i
CCOc1ncccc1C(=O)OCC(=O)Nc1ccc(Cl)cn1	i
